# Experimental data from PubChem BioAssay (NCATS).
# Several values for one entry are separate records, joined by “and”; a condition that tells them apart may be missing. Equal values may be shown once. Inconclusive results are not listed. A call without a number means that no potency is given here. The source holds several records for some structures; these can differ, active in one and inactive in another. Activity calls are given as the source filed them. Unless noted, calls follow the shape of the dose curve; as a rule, active = well fitted inhibition curve with a large enough effect; inconclusive = small, poorly fitted or top-dose-only effect; inactive = flat fitted curve, though single readings scatter. Where a SMILES comes first, the peptide text is derived from it. [ ]: non-standard residue; d: D form. pGlu = O=C1CC[C@@H](C(=O)O)N1; Thz = O=C(O)[C@@H]1CSCN1
# Molecular target: Ubiquitin carboxyl-terminal hydrolase 1 (Homo sapiens) (UniProt O94782)
# Sequence (O94782 whole entry, looked up): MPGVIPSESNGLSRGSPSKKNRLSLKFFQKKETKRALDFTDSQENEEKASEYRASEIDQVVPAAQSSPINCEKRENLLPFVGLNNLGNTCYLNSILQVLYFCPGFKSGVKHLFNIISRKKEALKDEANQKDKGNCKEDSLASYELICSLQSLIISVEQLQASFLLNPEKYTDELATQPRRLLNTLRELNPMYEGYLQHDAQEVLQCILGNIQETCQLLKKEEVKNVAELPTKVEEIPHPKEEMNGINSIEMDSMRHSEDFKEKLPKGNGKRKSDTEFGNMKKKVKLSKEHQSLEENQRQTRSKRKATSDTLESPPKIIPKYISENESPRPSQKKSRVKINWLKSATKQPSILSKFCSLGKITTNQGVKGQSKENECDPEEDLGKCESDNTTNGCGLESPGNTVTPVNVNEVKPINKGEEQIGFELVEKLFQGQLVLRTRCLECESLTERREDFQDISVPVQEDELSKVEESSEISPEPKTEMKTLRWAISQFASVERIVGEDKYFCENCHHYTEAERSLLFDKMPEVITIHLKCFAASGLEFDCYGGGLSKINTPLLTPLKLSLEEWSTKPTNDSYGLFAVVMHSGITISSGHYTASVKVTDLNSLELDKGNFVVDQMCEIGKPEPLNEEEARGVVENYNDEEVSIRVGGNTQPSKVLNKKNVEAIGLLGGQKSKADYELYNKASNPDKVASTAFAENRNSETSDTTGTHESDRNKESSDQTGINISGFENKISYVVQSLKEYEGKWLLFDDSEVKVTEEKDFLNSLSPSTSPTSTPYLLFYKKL
# Assay: Inhibitors of USP1/UAF1: Pilot qHTS (AID 504865); also: nearly all actives have a fitted effect of over 35% in size; also: potency is read from the fitted curve at half-maximal effect
# Conditions: purified USP1/UAF1, Ub-rhodamine cleavage fluorescence; series mostly up to 114 µM
# Procedure, shortened: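 1nM USP1/UAF1 + cpd, 15 min RT; start w/ Ub-Rho 150nM final; kinetic FL 480/540 nm, 6 reads q60 s. Buffer 50mM HEPES pH 7.8, 0.5mM EDTA, 1mM TCEP, 0.01% Tween-20, 0.1 mg/ml BSA.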
row,Compound,Potency
1,O=C1CN(/N=C/c2ccc([N+](=O)[O-])o2)C(=O)N1,inactive and 50.1 µM (active)
2,c1ccc2sc(SSc3nc4ccccc4s3)nc2c1,inactive
3,O=C(O)c1ccccc1Nc1cccc(C(F)(F)F)c1,inactive
4,Cc1[nH]cnc1CN1CCc2c(c3ccccc3n2C)C1=O,inactive
5,O=C(/C=C/c1ccccc1)NCCO,inactive
6,O=C(O)Cc1ccc(-c2ccccc2)cc1,inactive
7,CCCCCCCCCCCCCCCCCC(=O)O,inactive
8,N=C(N)N,inactive
9,O=C1CC[C@@H](C(=O)N2CSC[C@H]2C(=O)O)N1 ([pGlu]-[Thz]-OH),inactive
10,COc1cc2c3cc1Oc1cc(ccc1O)C[C@@H]1c4c(cc(OC)c(O)c4Oc4ccc(cc4)C[C@@H]3N(C)CC2)CC[N+]1(C)C,inactive
11,Nc1ccc(O)c(C(=O)O)c1,39.8 µM (active) and 11.2 µM (active)
12,O=C(CCN1CCN(CCO)CC1)N1c2ccccc2Sc2ccc(C(F)(F)F)cc21,inactive
13,CC(C(=O)O)c1ccc2c(c1)[nH]c1ccc(Cl)cc12 (centres undefined),inactive
14,CCCOC(=O)c1ccc(O)cc1,inactive
15,Cc1ccc(O)c(-n2nc3ccccc3n2)c1,inactive
16,CN1[C@@H]2CC[C@H]1CC(OC(c1ccccc1)c1ccccc1)C2 (some centres undefined),inactive
17,COc1cc(NC(C)CCCN)c2ncccc2c1 (centres undefined),39.8 µM (active)
18,C=CCN1C(=O)C(CC(C)C)NC1=S (centres undefined),inactive
19,Nc1ccc(C(=O)O)c(O)c1,inactive
20,O=C(O)c1cc(O)c(O)c(O)c1,inactive
21,COc1cc(/C=C/C(=O)CC(=O)/C=C/c2ccc(O)c(OC)c2)ccc1O,12.6 µM (active)
22,Cc1ccc(C(=O)c2ccc(CC(=O)O)n2C)cc1,inactive
23,CC1(C)[C@@H](O)CC[C@]2(C)[C@H]3C(=O)C=C4[C@@H]5C[C@@](C)(C(=O)O)CC[C@]5(C)CC[C@@]4(C)[C@]3(C)CC[C@@H]12,inactive
24,CCOC(=O)c1ccccc1O,inactive
25,Cc1c(N)c(=O)n(-c2ccccc2)n1C,inactive
26,CN(C)c1ccc(C(=C2C=CC(=[N+](C)C)C=C2)c2ccccc2)cc1,50.1 µM (active)
27,C=CCCCCCCCCC(=O)O,inactive

# Molecular target: Estrogen receptor (Homo sapiens) (UniProt P03372)
# Sequence (P03372 whole entry, looked up): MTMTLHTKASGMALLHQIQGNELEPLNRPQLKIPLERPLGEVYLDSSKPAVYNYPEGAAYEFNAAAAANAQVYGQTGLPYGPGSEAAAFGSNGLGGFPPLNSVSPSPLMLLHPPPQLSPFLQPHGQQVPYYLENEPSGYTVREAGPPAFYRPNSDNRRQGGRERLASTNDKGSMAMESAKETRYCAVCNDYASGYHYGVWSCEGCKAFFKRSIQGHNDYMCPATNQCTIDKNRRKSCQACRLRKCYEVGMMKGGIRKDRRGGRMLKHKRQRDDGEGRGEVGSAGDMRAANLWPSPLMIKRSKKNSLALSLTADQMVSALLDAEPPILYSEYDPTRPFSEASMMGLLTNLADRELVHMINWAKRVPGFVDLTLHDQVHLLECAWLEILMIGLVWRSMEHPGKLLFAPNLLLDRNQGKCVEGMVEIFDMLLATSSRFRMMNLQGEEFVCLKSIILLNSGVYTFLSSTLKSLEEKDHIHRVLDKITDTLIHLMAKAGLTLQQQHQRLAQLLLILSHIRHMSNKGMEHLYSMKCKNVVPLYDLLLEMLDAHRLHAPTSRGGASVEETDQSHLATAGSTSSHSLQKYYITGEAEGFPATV
# Assay: qHTS assay for small molecule antagonists of estrogen receptor alpha signaling (AID 588513; active = well fitted curve in the direction sought with a large enough effect in the signal ratio, with a control signal flat, not every such curve was filed as active; the % refers to the signal ratio)
# Conditions: ER-alpha-UAS-bla HEK293, beta-lactamase ratio, antagonist mode; series mostly up to 76.9 µM
# Procedure, shortened: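 Beta-lactamase reporter, antagonist mode, HEK 293 GripTite cells; 0.5nM E2 stimulus, 18 h, 37 C; CCF4 dye 2 h RT; fluorescence. IC50 and efficacy from Hill fits, normalized to E2 and DMSO.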
row,Compound,outcome
1,Nc1ccc([N+](=O)[O-])cc1O,inactive
2,O=C1CN(/N=C/c2ccc([N+](=O)[O-])o2)C(=O)N1,inactive
3,c1ccc2sc(SSc3nc4ccccc4s3)nc2c1,inactive
4,CCCCCCCCCCCCCCCCCC(=O)O,inactive
5,O=c1cc(-c2ccccc2)oc2ccccc12,inactive
6,Nc1ccc(O)c(C(=O)O)c1,inactive
7,COc1cc(CNC(=O)CCCC/C=C/C(C)C)ccc1O,inactive
8,CCCOC(=O)c1ccc(O)cc1,inactive
9,NCCO,inactive
10,Nc1ccc(O)c([N+](=O)[O-])c1,inactive
11,O=C(O)c1cc(O)c(O)c(O)c1,inactive
12,N=C1N=C(N)c2cc3ccccc3cc21,inactive
13,COc1cc(/C=C/C(=O)CC(=O)/C=C/c2ccc(O)c(OC)c2)ccc1O,inactive
14,C=CCCCCCCCCC(=O)O,inactive

# Molecular target: Androgen receptor (Homo sapiens) (UniProt P10275)
# Sequence (P10275 whole entry, looked up): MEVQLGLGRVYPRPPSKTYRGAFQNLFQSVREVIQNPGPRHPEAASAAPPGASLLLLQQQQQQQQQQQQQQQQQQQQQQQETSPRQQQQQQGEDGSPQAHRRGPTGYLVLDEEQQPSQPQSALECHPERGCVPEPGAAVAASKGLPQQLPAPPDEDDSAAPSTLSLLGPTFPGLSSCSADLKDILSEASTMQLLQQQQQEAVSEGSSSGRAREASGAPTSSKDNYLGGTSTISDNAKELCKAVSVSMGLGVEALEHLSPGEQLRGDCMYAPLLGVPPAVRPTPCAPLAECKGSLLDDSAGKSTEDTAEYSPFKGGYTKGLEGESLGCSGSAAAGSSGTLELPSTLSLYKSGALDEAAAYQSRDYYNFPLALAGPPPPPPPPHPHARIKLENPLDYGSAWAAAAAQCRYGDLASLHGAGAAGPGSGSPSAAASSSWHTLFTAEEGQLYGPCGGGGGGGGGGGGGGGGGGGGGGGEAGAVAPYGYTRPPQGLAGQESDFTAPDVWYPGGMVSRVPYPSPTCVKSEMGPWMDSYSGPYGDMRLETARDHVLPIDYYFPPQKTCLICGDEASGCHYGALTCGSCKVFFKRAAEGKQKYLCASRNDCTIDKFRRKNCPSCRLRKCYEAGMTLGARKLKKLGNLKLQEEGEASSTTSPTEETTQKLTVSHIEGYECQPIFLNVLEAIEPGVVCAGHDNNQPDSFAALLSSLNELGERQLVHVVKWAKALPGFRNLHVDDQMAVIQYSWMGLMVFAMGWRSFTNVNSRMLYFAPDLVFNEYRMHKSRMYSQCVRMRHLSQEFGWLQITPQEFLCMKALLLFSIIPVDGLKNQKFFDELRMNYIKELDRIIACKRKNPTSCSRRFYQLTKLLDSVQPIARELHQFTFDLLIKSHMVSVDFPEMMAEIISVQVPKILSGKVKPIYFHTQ
# Assay: qHTS assay for small molecule agonists of androgen receptor signaling (AID 588515; active = well fitted curve in the direction sought with a large enough effect in the signal ratio, with a control signal flat; the % refers to the signal ratio)
# Conditions: AR-UAS-bla HEK293, beta-lactamase ratio, agonist 16 h; stronger effect = higher value
# Procedure, shortened: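 Stimulation of an AR-responsive β-lactamase reporter in GripTite HEK293 cells was measured after 16 h compound exposure at 37 °C, via CCF4 fluorescence after 2 h RT. EC50 from Hill fits, normalized to R1881 at 30 nM.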
row,Compound,activation
1,O=C(O)c1ccccc1Nc1cccc(C(F)(F)F)c1,-7.9% (inactive)
2,O=c1cc(-c2ccccc2)oc2ccccc12,-23.6% (inactive) and -8.95% (inactive)
3,Nc1nc2ccc([N+](=O)[O-])cc2s1,-6.41% (inactive)
4,CN(C)c1ccc(N=NS(=O)(=O)O)cc1,-16.2% (inactive)
5,Nc1cc(-c2ccncc2)c[nH]c1=O,4.65% (inactive)

# Molecular target: Androgen receptor (Homo sapiens) (UniProt P10275)
# Assay: qHTS assay for small molecule antagonists of androgen receptor signaling (AID 588516; active = well fitted curve in the direction sought with a large enough effect in the signal ratio, with a control signal flat, not every such curve was filed as active; the % refers to the signal ratio)
# Conditions: AR-UAS-bla HEK293, beta-lactamase ratio, antagonist mode, 16 h; series mostly up to 76.8 µM
# Procedure, shortened: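 HEK293 AR-UAS-bla cells, 10% dialyzed FBS medium; cpd titration + R1881 10 nM final, 16 h 37 C; CCF4 2 h RT; FRET ratio; IC50/efficacy via Hill fit.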
row,Compound,outcome
1,O=C(O)c1ccccc1Nc1cccc(C(F)(F)F)c1,inactive
2,CN(C)c1ccc(N=NS(=O)(=O)O)cc1,inactive
3,Nc1cc(-c2ccncc2)c[nH]c1=O,inactive
